Source: PubChem BioAssay
DT40 TDP1 CPT: growth inhibition of DT40 Tdp1-/-;hTDP1 cells with camptothecin (screen for TDP1 inhibitors); actives 12% (n = 420,000); AID 686979; Potency, µM (series often up to 46.2 µM), inactives show top-dose activity change, negative = growth inhibition, most hits filed as inhibitors; chicken DT40 Tdp1-/-;hTDP1 cells + 20 nM CPT, ATP luminescence, 48 h; also: nearly all actives have a fitted effect of over 55% in size
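Chicken DT40 Tdp1-/- cells complemented with human TDP1, 400 cells/well, exposed to compounds plus 20 nM camptothecin for at least 48 h at 37 C; viability read as ATP content by CellTiter-Glo luminescence.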
ELG1 repair inh: blocks ELG1-dependent DNA repair in HEK293T cells; HEK293T ELG1-luciferase reporter, luminescence, 16 h; DNA damage induced by 5-fluorouridine; Potency, µM (series often up to 46.1 µM), for inactives: at the highest dose activity change, negative = inhibition, hits mostly inhibitors; actives 2.3% (n = 330,000); also: nearly all actives have a fitted effect of over 55% in size
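Quantitative HTS, concentration-response format. 2,000 cells/well co-treated with 5-fluorouridine and compound, 16 hr in 5% CO2 at 37 °C; ONE-Glo luminescence read after 30 min.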
ALOX12 inh: inhibitors of human 12S-lipoxygenase ALOX12. purified 12hLO, xylenol orange hydroperoxide absorbance. actives 1.1% (n = 580,000). Potency, µM (highest dose often 108 µM), inactives show top-dose activity change, negative = inhibition, usual class: inhibitors. P18054
Target sequence (P18054 whole entry, looked up): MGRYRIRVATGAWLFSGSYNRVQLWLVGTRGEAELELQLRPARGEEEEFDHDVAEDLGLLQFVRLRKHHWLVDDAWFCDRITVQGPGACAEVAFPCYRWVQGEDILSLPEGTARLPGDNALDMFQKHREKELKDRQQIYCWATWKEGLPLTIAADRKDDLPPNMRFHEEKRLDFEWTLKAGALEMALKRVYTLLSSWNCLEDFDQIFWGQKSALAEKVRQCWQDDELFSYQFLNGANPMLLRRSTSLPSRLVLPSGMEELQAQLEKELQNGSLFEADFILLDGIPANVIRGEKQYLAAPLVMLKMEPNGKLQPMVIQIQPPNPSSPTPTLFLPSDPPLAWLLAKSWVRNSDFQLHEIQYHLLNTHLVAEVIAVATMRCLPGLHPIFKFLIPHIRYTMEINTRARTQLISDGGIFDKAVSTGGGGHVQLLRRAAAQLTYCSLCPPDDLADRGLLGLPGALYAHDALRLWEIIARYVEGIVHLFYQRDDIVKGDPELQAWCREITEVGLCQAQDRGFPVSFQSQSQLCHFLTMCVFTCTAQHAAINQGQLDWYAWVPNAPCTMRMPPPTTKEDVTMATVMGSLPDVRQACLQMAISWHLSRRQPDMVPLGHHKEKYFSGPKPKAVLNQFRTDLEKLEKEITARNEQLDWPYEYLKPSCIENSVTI
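Purified human 12hLO at 150 nM in 25 mM Hepes, 0.01% Triton X-100, pH 7.0, preincubated 15 min at room temperature with compound. Reaction started with 40 uM arachidonic acid, 30 min at room temperature. Hydroperoxide measured by Fe-xylenol orange, 573/405 nm absorbance ratio.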
Gal4-VP16 FLuc: inhibits Gal4-VP16 luciferase reporter, ROR gamma counter-screen; Drosophila S2 Gal4-VP16 UAS-luciferase, luminescence, 20 h; Potency, µM (series often up to 53.6 µM), inactives show at the top dose activity, negative = inhibition, actives largely listed as inhibitors; actives 3.5% (n = 310,000); AID 2546;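 also: Gal4-VP16 expression switched on by copper sulfate through the metallothionein promoter; nearly all actives have a fitted effect of over 50% in size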
TDP1 cell noCPT: qHTS for Inhibitors of human tyrosyl-DNA phosphodiesterase 1 (TDP1): qHTS in cells in absence of CPT; DT40 Tdp1-/- hTDP1 cells, no CPT, ATP luminescence, 48 h; Potency, µM (titrated, usually from 46.2 µM), for inactives: at the top dose activity change, negative = growth inhibition, usual class: inhibitors; actives 15% (n = 420,000); AID 686978, 2013; also: nearly all actives have a fitted effect of over 55% in size
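Growth kinetics read by CellTiter-Glo luminescence after ≥48 hr at 37 °C. Cells: DT40 Tdp1-/- stably carrying human TDP1, 400 per well, compound exposure in the absence of CPT (DMSO vehicle).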
RORgamma inh: ROR gamma (mouse) transcription inhibition. P51450. actives 5.4% (n = 310,000). Potency, µM (doses to about 53.6 µM), inactives show top-dose activity change, negative = inhibition, usual class: inhibitors. Drosophila S2 Gal4-RORgamma UAS-luciferase reporter, 20 h; also: nearly all actives have a fitted effect of over 60% in size
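Stably transfected Drosophila Schneider cells are the test system, with ROR gamma fused to Gal4 and luciferase under UAS control; luminescence is read after 20 hr of 700 uM copper sulfate induction at ambient temperature.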
Starred values were filed as active, the others as inactive; ? = inconclusive; · = not tested or not shown; ! = not active in a repeat; [ ] = dose if it differs, or a comment. Sampled rows, rich in hits. Any-hit rate of the full collection: about 15%. Calls follow the shape of the dose curve; as a rule, active = well fitted curve in the direction sought with a large enough effect; inconclusive = small, poorly fitted or top-dose-only effect, or another doubt; inactive = no such curve, though single readings can be large; an effect the other way counts as inactive or inconclusive. % is scaled to controls: 0 for no effect and ±100 for the full control effect; potency is read from the fitted curve at half-maximal effect.

SMILES	DT40 TDP1 CPT	ELG1 repair inh	ALOX12 inh	Gal4-VP16 FLuc	TDP1 cell noCPT	RORgamma inh
CC(C)(C)c1ccc(/C=N/Nc2ccc(C(=O)O)cc2)cc1	-21%	?	-22%	18µM*	-17%	0.02µM*
O=C(CC1CCCC1)Nc1nc2ccccc2[nH]1	?	?	15%	?	9.2µM*	8.9µM*
CC(CCc1ccccc1)NC(=O)CSc1nc2cc(Cl)ccc2s1 (centres undefined)	·	·	9%	·	·	·
Cc1ccc(C)c(N(C(=O)Cn2nnc(-c3cccs3)n2)C(C(=O)NC2CC2)c2ccc(C)o2)c1 (centres undefined)	?	-3%	-19%	-21%	11µM*	17%
Cc1ccc2nc(-c3cccnc3)cc(C(=O)O)c2c1	·	·	0%	·	·	·
Cc1cc(C)cc(NC(=O)Cn2cc(C(=O)C3CCCCC3)c3ccccc32)c1	18µM*	·	-17%	·	23µM*	·
COc1ccc(/C=N\NC(=O)COc2ccc(C(C)(C)C)cc2)cc1Cn1nc(C)cc1C	?	0%	26%	-8%	21µM*	-9%
COc1ccc(OC)c(NC(=O)CSc2nc3n[nH]c(C)c3c(=N)n2-c2cccc(Cl)c2C)c1	?	?	-4%	-14%	16µM*	30%
COc1cccc(N(C(=O)c2ccco2)C(C(=O)NC2CCCC2)c2ccc(N(C)C)cc2)c1 (centres undefined)	?	2%	22%	-3%[0.365 µM]	16µM*	-11%
COc1cc(OC)cc(-c2c(-c3cccs3)c3cc(-c4ccc5c(c4)OCCO5)ccc3n2C)c1	?	2%	-5%	·	15µM*	·
Cc1ccc2c(CNCc3cccs3)c(C(=O)O)n(Cc3ccc(F)cc3)c2c1	6.5µM*	·	-27%	·	5.2µM*	·
Cc1ccccc1OCC(=O)N/N=C/c1ccccn1	?	-18%	1%	7%	?	14µM*
CC(=O)N1N=C(c2cccc(NS(C)(=O)=O)c2)CC1c1ccc2nccnc2c1 (centres undefined)	·	·	26%	·	·	·
O=c1oc2ccccc2cc1-c1cn2cc(Cc3ccc(Br)cc3)sc2n1	1.3µM*	·	0%	·	0.58µM*	·
CCOC(=O)C1CCN(C(=S)Nc2cccc(C)c2)CC1	1%	15%	0%[57.4 µM]	?	4%	-41%
Cc1sc2c(c1C)CN(C(C)C)CN2C(=O)c1ccccc1	·	·	6.3µM*	·	·	·
COc1ccccc1C1CC(=O)N(c2ccc(C)cc2)C2=C1C(=O)OC2 (centres undefined)	·	·	19%	·	·	·
O=C(Cc1cccs1)NCCSc1c(-c2ccc(Cl)cc2)[nH]c2ccccc12	18µM*	?	-6%	?	13µM*	?
CCCCOc1ccc(C(C)NC(=O)C2CCCN(S(=O)(=O)CCC)C2)cc1 (centres undefined)	12µM*	-18%	-9%	-4%	16µM*	28%
CCn1c(N2CCN(S(=O)(=O)c3ccccc3C(F)(F)F)CC2)nc2ccccc21	?	?	?	-2%	16µM*	25%
COc1ccc(NC(=O)CN2CCN(CC(=O)Nc3ccccc3Cl)CC2)cc1Cl	15µM*	?	0%	4%	12µM*	18%
Cc1ccc(CNC(=O)COC(=O)c2ccc(Br)cc2)cc1	-4%	10%	-21%	-10%	-5%	3%
Cc1ccc(COc2ccc(CNCCCN3CCCCCC3=O)cc2)cc1	?	12%	?	1%	18µM*	0%
c1cc2c(cc1-c1csc(NNC3=NCCCCC3)n1)OCCO2	3.3µM*	?	?	?	4.6µM*	?
COc1ccc(C2NC(=O)N(Cc3nc(C4CC4)no3)C3=C2C(=O)OC3)cc1 (centres undefined)	·	·	-14%	·	·	·
SMILES	DT40 TDP1 CPT	ELG1 repair inh	ALOX12 inh	Gal4-VP16 FLuc	TDP1 cell noCPT	RORgamma inh
O=C(Nc1nc2ccccc2s1)NC1CC(=O)N(c2cccc(F)c2)C1 (centres undefined)	·	·	12%	·	·	·
N#Cc1ccc(Oc2cccc3ccccc23)cc1C#N	·	·	-7%	·	·	·
Cc1ccc(C(=O)N(CC(=O)NC2CCCC2)c2ccccc2C)s1	?	5%	1%	-8%	?	-22%
Cc1ccc(-c2nnc3c4ccccc4c(C)nn23)cc1NC(=O)CN1CCOCC1	·	0%	·	0%	·	-10%
COc1ccc(-c2noc([C@@H]3CCCN3C(=O)c3cc(Cl)ccc3F)n2)cc1OC	·	·	8%	·	·	·
CC(C)(C)c1ccc2cc(C(=O)N3CCCCC3)[nH]c2c1	·	·	0%	·	·	·
CCOC(=O)CN1C2=NCCN2c2ccccc21	5%	10%	11%	0%	-7%	-23%
Cn1c2ccccc2c(=O)c2ccc(C#Cc3ccc(N)cc3)cc21	?	-35%	?	15%	16µM*	22%
Cc1cc([N+](=O)[O-])ccc1NC(=S)NC(=O)C(c1ccccc1)c1ccccc1	?	?	-25%	10µM*	16µM*	7.9µM*
NCCCC(=O)N1CCC2(CC1)CN(C(=O)Cc1ccc(Cl)cc1)CCO2	·	·	2%[6.33 µM]	·	·	·
Cc1ccc(-c2csc(NC(=O)c3cc4cnn(C(C)C)c4nc3C)n2)cc1	·	·	4%	·	·	·
CN(C(=O)CSc1nc(-c2ccccc2)cn1N)C(c1ccccc1)c1ccccc1	21µM*	?	-24%	-5%	26µM*	0%
COC[C@H]1NC(=O)CC[C@H]1C(=O)NCc1ccccc1OC	·	·	60%	·	·	·
COc1cc2cc(C(=O)N3CCOCC3)cc(-c3ccc(C)cc3)c2cc1OC	-22%	15µM*	-9%	8.9µM*	-7%	?
C#CCNC(=O)C[C@@H]1C[C@@]2(C(=O)OCC)CCC=C2N(CCC2=CCCCC2)C1=O	?	·	-13%	·	?	·
Cc1nc(-c2c3n(c(=O)n(CC(=O)Nc4cccc(C(C)C)c4)c2=O)CCCCC3)no1	·	·	-4%	·	·	·
Cc1noc(C)c1COc1ccc(C(=O)Nc2ccccc2)cc1	-17%	-13%	6%	22%	-17%	38%
CCCCn1c(NC(=O)c2ccccc2Cl)c(C#N)c2nc3ccccc3nc21	23µM*	23µM*	0%	?	26µM*	13%
